Test results as given in publication PMC4336329 (PLoS ONE, 2015).
About 14,000 (4.5%) of roughly 310,000 compounds showed an effect of 50% or more. Effects have a minus sign here. Many of the other results were omitted from the sample, so strong results are more common in it than they were.

What follows are compounds tested against human ether-à-go-go-related gene (hERG) potassium channel (human, UniProt Q12809) (assay: primary screen, population patch clamp on CHO cells stably expressing hERG; higher = less effect of the substance).
Chain of human ether-à-go-go-related gene (hERG) potassium channel (Q12809 whole entry, looked up): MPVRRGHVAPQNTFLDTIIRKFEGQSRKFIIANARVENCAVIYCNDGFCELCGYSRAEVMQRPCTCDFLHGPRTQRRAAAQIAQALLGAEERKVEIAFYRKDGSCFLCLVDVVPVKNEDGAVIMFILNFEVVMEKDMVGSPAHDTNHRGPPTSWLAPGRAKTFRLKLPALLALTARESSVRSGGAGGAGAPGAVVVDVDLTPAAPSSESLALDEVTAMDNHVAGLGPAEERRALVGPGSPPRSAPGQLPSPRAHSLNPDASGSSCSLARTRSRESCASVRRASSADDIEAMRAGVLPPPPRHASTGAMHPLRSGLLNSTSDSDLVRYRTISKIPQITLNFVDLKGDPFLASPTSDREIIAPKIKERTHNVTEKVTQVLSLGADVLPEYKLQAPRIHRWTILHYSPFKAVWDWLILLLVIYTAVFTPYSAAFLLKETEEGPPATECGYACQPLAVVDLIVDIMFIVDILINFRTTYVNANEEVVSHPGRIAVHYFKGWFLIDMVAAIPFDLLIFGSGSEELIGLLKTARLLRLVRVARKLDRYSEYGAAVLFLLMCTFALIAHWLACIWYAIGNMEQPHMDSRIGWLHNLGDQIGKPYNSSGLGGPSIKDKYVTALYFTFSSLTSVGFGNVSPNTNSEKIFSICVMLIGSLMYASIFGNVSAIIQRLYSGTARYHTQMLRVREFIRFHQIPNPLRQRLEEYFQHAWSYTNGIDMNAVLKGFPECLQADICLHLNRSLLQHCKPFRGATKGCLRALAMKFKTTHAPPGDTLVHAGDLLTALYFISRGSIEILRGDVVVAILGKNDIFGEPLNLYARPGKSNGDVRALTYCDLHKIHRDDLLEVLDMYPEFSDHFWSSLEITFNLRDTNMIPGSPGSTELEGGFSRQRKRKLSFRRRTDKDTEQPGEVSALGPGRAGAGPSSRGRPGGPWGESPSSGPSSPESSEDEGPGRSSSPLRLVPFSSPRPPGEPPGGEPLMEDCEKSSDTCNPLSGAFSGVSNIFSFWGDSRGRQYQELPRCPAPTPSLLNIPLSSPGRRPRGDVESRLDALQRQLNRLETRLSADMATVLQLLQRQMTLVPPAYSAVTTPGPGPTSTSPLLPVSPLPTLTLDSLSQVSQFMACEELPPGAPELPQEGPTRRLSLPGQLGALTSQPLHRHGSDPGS
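Also: peak tail current of the secondary pulse compared with the same well before compound.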

Row | Structure (SMILES) | hERG current change (%, negative = inhibition) at 10uM
1 | Cc1cc(Cl)nc(-n2nc(C)cc2C)n1 | 2.6%
2 | COc1ccc(-n2c(C)n[nH]c2=O)cc1OC | 10.7%
3 | CCCCCCCCCCOC(=O)Cn1c(COc2ccc(OC)cc2)[n+](C)c2ccccc21.[Cl-] | -83.3%
4 | COc1cc2cc(C(=O)N3CCN(c4ccccc4OC)CC3)[nH]c2cc1OC | 24.5%
5 | COc1cccc(S(=O)(=O)N2CCN(c3ccccc3F)CC2)c1 | -6.35%
6 | Cc1cccc(-c2nc(CS(=O)CC(=O)NC3CCCCC3)c(C)o2)c1 (centres unmarked) | -3.93%
7 | O=C(CN1CCN(C(=O)c2ccccc2)CC1)Nc1cc(S(=O)(=O)N2CCCC2)ccc1Cl | -32.8%
8 | O=C(NCc1ccccc1)Nc1cccn(Cc2ccccc2Cl)c1=O | 18.8%
9 | O=C(CNC(=O)c1ccco1)NCC(=O)OCc1ccc(C(=O)Oc2ccc(Cl)cc2)cc1 | 9.73%
10 | Cc1ccccc1NC(=O)CSc1nnc2ccc(-c3ccncc3)nn12 | -69.5%
11 | COc1ccccc1OCCCCCCN1CCN(C)CC1.O=C(O)C(=O)O | -5.83%
12 | CCOC(=O)N1CCN(C(=O)Cn2ncc3c2-c2ccccc2OC3)CC1 | -3.57%
13 | CC(C)Cc1nnc(NC(=O)c2ccc(N3CCCC3=O)cc2)s1 | 2.3%
14 | CCN(CC)C(=O)COc1ccc(Br)cc1Cl | -11.8%
15 | O=C(O)C1CC=CCC1C(=O)NC12CC3CC(CC(C3)C1)C2 (centres unmarked) | 3.51%
16 | CCS(=O)(=O)c1ccc(O)c(NC(=O)COc2ccc(Br)cc2)c1 | -3.73%
17 | CCC/C(=N\NC(=O)CNC(=O)c1ccc(Cl)cc1)c1ccccc1 | -1.56%
18 | Cc1ccccc1C(=O)N1CCN(CCNC(=O)C(=O)Nc2ccc(Br)cc2)CC1 | -68.8%
19 | CC(C)NCCCCOc1ccccc1-c1ccccc1.O=C(O)C(=O)O | -32.9%

Row | Structure (SMILES) | hERG current change (%, negative = inhibition) at 10uM
20 | COCCCNC(=O)CN(c1cc(Cl)ccc1OC)S(C)(=O)=O | 17.4%
21 | c1ccc(CNc2ncnc3sc4c(c23)CCCC4)nc1 | -27.4%
22 | COc1ccc(C2CC(c3cccs3)=NN2C(=O)CSc2nc3ccccc3s2)cc1 (centres unmarked) | -6.91%
23 | Cc1nc(NC(=O)C2CCCCC2C(=O)O)sc1C (centres unmarked) | 12%
24 | O=C(Cc1ccc(S(=O)(=O)N2CCCC2)s1)N1CCOCC1 | -0.493%
25 | COc1ccc(CCC(C)NCc2ccc(C(F)(F)F)cc2)cc1 (centres unmarked) | -66.3%
26 | CCCC(=O)c1ccc(N2CCN(C(=O)c3ccc(Br)cc3)CC2)c(F)c1 | 2.35%
27 | CCOC(=O)CN1N=C(c2ccc(C)cc2)CCC1=O | -47.2%
28 | O=C(C1CCCN(S(=O)(=O)c2cccs2)C1)N1CCC(N2CCCCC2)CC1 (centres unmarked) | -61.7%
29 | CN1CCCN(C(=O)/C=C/c2ccc(Cl)cc2Cl)CC1.Cl | -67%
30 | Brc1ccc(-c2nn[nH]n2)cc1 | 11.2%
31 | CSc1nc2sc3c(c2c(=O)[nH]1)CC(C)(C)OC3 | 13.8%
32 | COc1cc2c(cc1OC)CN(C(=O)c1ccc(S(=O)(=O)N3CCCCCC3)cc1)CC2 | -27.3%
33 | CC(C)NC(=O)c1cc2c(-c3ccc(Cl)cc3)nn(C)c2s1 | 4.67%
34 | CC(NC(=O)NC1CCCCC1)C(c1cccs1)N1CCN(Cc2ccccc2)CC1 (centres unmarked) | -56.7%
35 | Cc1cc(N2CCCC2)nc2ccc(NC(=S)NC(C)C)cc12 | -71.6%
36 | NC(=O)C1CCN(c2ccnc3cc(Cl)ccc23)CC1 | -51.6%
37 | COc1ccc2sc(N(CCCN(C)C)C(=O)c3ccc(S(=O)(=O)N(C)Cc4ccccc4)cc3)nc2c1.Cl | -16.4%
38 | Cc1ccc(-n2c(-c3ccccc3)n[nH]c2=S)cc1 | 15.6%

Row | Structure (SMILES) | hERG current change (%, negative = inhibition) at 10uM
39 | O=C(Nc1ccc(N2CCOCC2)c(Cl)c1)c1cc2ccccc2o1 | -36.1%
40 | CC1CN(Cc2ccc(C#N)cc2Cl)CC(C)O1.Cl (centres unmarked) | 0.479%
41 | CCOC(=O)CN1CCC(c2cc(-c3ccc(Cl)cc3)n[nH]2)CC1 | -12.5%
42 | COc1cccc(NC(=O)CSc2nc3ccccc3n2C)c1 | -16.5%
43 | Cc1cccc(CCN2C(Nc3ccccc3)=NC[C@@H]2C)c1 | -23%
44 | O=c1ccc2ccccc2n1Cc1cccc(F)c1 | 9.61%
45 | Cc1ccc(NC(=O)NNC(=O)C2CC(c3cccnc3)=NO2)cc1 (centres unmarked) | 4.19%
46 | CN(CC(=O)N1CCc2ccccc21)S(=O)(=O)c1cccs1 | -22%
47 | O=C(COC(=O)c1cc(S(=O)(=O)NCc2ccccc2)ccc1O)c1cc2ccccc2o1 | 11.9%
48 | O=C(O)/C=C\C(=O)O.c1ccc(Sc2ccccc2CN2CCCC2)cc1 | -50.7%
49 | CC(C)OP(=O)(OC(C)C)C(NC(=O)c1ccccc1)C(N)=O (centres unmarked) | -3.65%
50 | CC(C)N(Cc1nnc(-c2ccc(Cl)cc2)o1)C(=O)C1=COCCO1 | -19.9%
51 | CCOC(=O)c1ccc(N2Cc3ccccc3C2=N)cc1 | -61.3%
52 | COc1ccc(/C=N/Nc2nnc(Cc3ccc(OC)c(OC)c3)c(=O)[nH]2)cc1OC | 18.9%
53 | CC(C)CC(=O)N1CCC(N2CCN(c3ccccc3)CC2)CC1 | -12%
54 | CCC(C)[C@H](NC(=O)N1CC(=O)Nc2ccccc21)C(=O)N1CCC[C@@H]1C(=O)O (some centres unmarked) | 13.5%
55 | Br.c1ccc(-c2ccccc2OCc2nnc3n2CCC3)cc1 | 16.3%
56 | Cc1c(NC(=O)c2ccccc2)c(=O)n(-c2ccccc2)n1C | -3.48%
